Out of some 44,000 sequences screened, about 3,200 (7.3%) were called active. Rule as the data show it: active = GI50 up to about 1.1 µM and inactive = higher. For the sample, actives were picked, then their nearest neighbours and some sequences at random. Measured potencies and affinities stand elsewhere.
Tested on: DU-145

| Substance | GI50 |
| --- | --- |
| [Bis(aminomethyl)dimethylsilane]tetrachloroplatinum(IV), CHEMBL2146190 | 5.02 µM |
| [Bis(aminomethyl)pentamethylenesilane]tetrachloropaltinum(IV), CHEMBL2146204 | 0.344 µM |
| [Bis(aminomethyl)pentamethylenesilane]dichloropaltinum(II), CHEMBL2146202 | 1.29 µM |
| [Bis(aminomethyl)tetramethylenesilane]tetrachloropaltinum(IV), CHEMBL2146189 | 2.22 µM |
| CISPLATIN, CHEMBL11359 | 1.99 µM |
| [Bis(aminomethyl)tetramethylenesilane]dichloropaltinum(II), CHEMBL2146205 | 8.15 µM |

Reference: ChEMBL document CHEMBL1201862, “PubChem BioAssay data set” (2004)
